Source: PubChem BioAssay
Unmarked numbers belong to inactive results. How the calls were made is not given here.

Test: blockers of DNA damage checkpoint Chk1 activation – imaging, HeLa, hydroxyurea, phospho-Chk1 antibody, percent positive cells, primary screen (AID 1186)
Conditions: hydroxyurea-induced phospho-Chk1 immunofluorescence imaging, higher = more signal

SMILES | z-score
COC(=O)[C@@]1(Cc2ccc(F)cc2)[C@H]2c3cc(C(=O)N(C)C)n(CCN4CCOCC4)c3C[C@H]2CN1C(=O)c1ccccc1 | -0.366
C[N+](C)(C)CCCCCCNC(=O)[C@@H]1C[C@@H]2C(=O)N[C@@H](Cc3ccccc3)C(=O)N2[C@@H]1c1ccc(O)cc1 | 0.459
CO[C@H]1O[C@H](CO)[C@@H](OC(=O)Nc2ccc(C(F)(F)F)cc2)[C@H](OC(=O)Nc2ccccc2-c2ccccc2)[C@@H]1OC(=O)Nc1ccccc1-c1ccccc1 | 0.206
C=C(CCCC)/C(=C/C[C@H](OC(C)=O)c1cccc(OCCO)c1)c1cc(C(=O)OC)ccc1OC | 0.0786
COc1ccc([Si](C)(C)[C@H]2[C@H](CCn3cc([C@H](O)c4ccccc4)nn3)O[C@@]3(C(=O)N(C)c4c(Br)cc(C)cc43)[C@@H]2C)cc1 | -0.66
COCCOC(=O)N1C(=O)[C@@]2(c3cc(C#CC4(O)CCCCCC4)ccc31)[C@H](C(=O)N1CCc3cc(OC)c(OC)cc3C1)[C@H]1C(=O)O[C@H](c3ccccc3)[C@H](c3ccccc3)N1[C@@H]2c1ccc(O)cc1 | 0.25
C=CCOC(=O)[C@H]1[C@@H]2C(=O)O[C@@H](c3ccccc3)[C@@H](c3ccccc3)N2[C@@H](c2ccc(OCCOC(=O)[C@H]3C[C@H]4C(=O)NCC(=O)N4[C@H]3c3ccc(O)cc3)cc2)[C@]12C(=O)Nc1ccc(I)cc12 | -1.06
COCCOC(=O)N1C(=O)[C@@]2(c3cc(C#CC4=CCCCC4)ccc31)[C@H](c1ccc(OCCO)cc1)N1[C@H](c3ccccc3)[C@H](c3ccccc3)OC(=O)[C@H]1[C@@H]2C(=O)N1CCCCCCC1 | -0.002
CCOC(=O)C1=C(C(=O)OCC)N(S(=O)(=O)CC[Si](C)(C)C)[C@H](c2ccccc2)CC1 | -0.184
C=CCC(OC(C)=O)[C@@H]1[C@@H](N(Cc2cc3ccccc3o2)C(=O)c2ccc(-c3ccccc3)cc2)c2cc(OCCCO)ccc2N1C(=O)c1ccc2ccccc2n1 (stereo not given in full) | -0.203
O=C1O[C@@H](c2ccccc2)[C@@H](c2ccccc2)N2[C@@H](c3ccc(O)cc3)[C@]3(C(=O)Nc4ccc(C#CC5=CCCCC5)cc43)[C@@H](C(=O)N3CCCCCCC3)[C@H]12 | -0.434
COCCOC(=O)N1C(=O)[C@@]2(c3cc(C#CCC(C(=O)OC)C(=O)OC)ccc31)[C@H](C(=O)N1CCc3cc(OC)c(OC)cc3C1)[C@H]1C(=O)O[C@H](c3ccccc3)[C@H](c3ccccc3)N1[C@@H]2c1ccc(O)cc1 | 0.182
C=C(/C(=C/C[C@H](OC(=O)c1ccncc1)c1ccccc1OCCO)c1cc(C(=O)OC)ccc1OC)C(C)C | -0.529
NCCCC[C@@H]1NC(=O)[C@H]2C[C@@H](C(=O)O)[C@@H](c3cccc(OCCO)c3)N2C1=O | 0.0547
CCCCN1CC=CC23O[C@@H]4/C=C\CCC(C)OC(=O)C4[C@H]2C(=O)N(C(C)CO)[C@@H]3C1=O (stereo not given in full) | 0.479
CC(=O)c1ccc(C(O)C2C=CC3C(=O)NC(=O)C3N2Nc2ccc(Cl)cc2Cl)cc1 (stereo not given) | 0.173
C[N+](C)(C)CCCC[C@@H]1NC(=O)[C@H]2C[C@@H](C(=O)NCCCCCNC(=O)CS)[C@@H](c3ccc(O)cc3)N2C1=O | 0.0225
CN(C)CCCCNC(=O)[C@H]1C[C@H]2C(=O)N[C@@H](Cc3ccccc3)C(=O)N2[C@H]1c1cccc(OCCO)c1 | -0.826

SMILES | z-score
NC(=O)NCC#Cc1ccc2c(c1)[C@]1(C(=O)N2)[C@H](C(=O)Nc2nc3ccccc3s2)[C@H]2C(=O)O[C@H](c3ccccc3)[C@H](c3ccccc3)N2[C@@H]1c1ccc(OCCO)cc1 | 0.287
CC(C)CNC(=O)[C@@H]1c2ccccc2C(=O)N(Cc2ccccc2Cl)[C@H]1c1ccc(CO)cc1 | 0.0107
C=CCNC(=O)[C@H]1[C@@H]2C(=O)O[C@@H](c3ccccc3)[C@@H](c3ccccc3)N2[C@@H](c2ccc(O)cc2)[C@]12C(=O)Nc1ccc(C#CC3=CCCCC3)cc12 | -0.354
CN(C)C(=O)[C@]1(Cc2ccccc2CN=[N+]=[N-])N=C(c2ccc(OCCCO)cc2)O[C@@H]1c1ccccc1N=[N+]=[N-] | -0.72
COCCn1c(C(=O)N2CCCC2)cc2c1C[C@H]1CN(C(=O)c3ccccc3)[C@@](Cc3ccccc3)(C(=O)OC)[C@@H]21 | 0.206
CCCC[C@@H](O)C1=C(COC)Cn2c(=O)n(-c3ccccc3)c(=O)n2[C@H]1CO | -0.464
CN(C)C(=O)[C@]1(Cc2ccccc2)N=C(c2ccc(OCCCO)cc2)O[C@@H]1c1ccccc1 | -0.752
COc1ccc([Si](C)(C)[C@H]2[C@H](CCO)O[C@@]3(C(=O)N(Cc4ccc(N5CCOC5=O)cc4)c4ccccc43)[C@@H]2C)cc1 | -0.73
C=CCC(OC(C)=O)[C@@H]1[C@@H](N(Cc2cccc3ccccc23)C(=O)c2ccc(-c3ccccc3)cc2)c2cc(OCCCO)ccc2N1C(=O)c1ccc2ccccc2n1 (stereo not given in full) | 0.116
C=CC[C@@]1(C(=O)O)N=C(c2ccc(OCCCO)cc2)O[C@@H]1c1ccccc1CN=[N+]=[N-] | -0.222
COC(=O)c1c(CC[C@@H](CO)NC(=O)N[C@@H](Cc2ccccc2)Cn2cc(-c3cncn3C)nn2)oc(C(C)=O)c1C(=O)OC | -0.331
COC(=O)Cn1c(C(=O)N(C)C)cc2c1C[C@H]1CN(C(=O)c3ccccc3)[C@@](Cc3ccc(OC)cc3)(C(=O)OC)[C@@H]21 | 0.0109
CCCC=C(CCC)[C@@H](NS(=O)(=O)c1ccc(Cl)cc1)c1ccccc1 | 0.081
COc1ccc(CCNC(=O)[C@@H]2c3ccccc3C(=O)N(CC34CC5CC(CC(C5)C3)C4)[C@H]2c2ccc(CO)cc2)cc1 | -0.0198
NC(=O)N1C(=O)C2C(C1=O)C1C=C(CCCO)C2C(c2ccc(CN3CCCC3)cc2)N1Cc1cccc(OC(F)(F)F)c1 (stereo not given) | 0.0295
COc1ccc([Si](C)(C)[C@H]2[C@H](CCn3cc([C@H](O)c4ccccc4)nn3)O[C@@]3(C(=O)N(c4ccccc4)c4ccccc43)[C@@H]2C)cc1 | -0.282
CCCC=C(CCC)[C@@H](NC(=O)c1ccccc1)c1ccc(C(=O)OC)cc1 | 0.473
